N-glyco inh = N-linked glycosylation inhibition | D54 ERlucT glycosylation luciferase reporter, 24 h; percent of 100 nM tunicamycin response | reporter increase, % at 12.5 µM | 360,000 compounds, 0.23% hits;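 active = mean luciferase reporter signal, scaled so untreated is 0 and the glycosylation-blocking control 100, at or above a set limit in every replicate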;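 note: luciferase carries N-glycosylation sites so blocking glycosylation raises the light; 0% = median of neutral control wells and 100% = median of 100 nM tunicamycin wells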
SUMO Mot1 rescue = inhibitors of SUMOylation pathway: yeast Mot1-301 growth rescue | S. cerevisiae Mot1-301 growth rescue, ATP luminescence, 38.5C; percent above DMSO median, 100 means doubled | growth rescue, % at 18.8 µM | 320,000 compounds, 1% hits;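 active = every valid replicate shows activation above 250% relative to neutral control wells; inactive = the rest, any valid replicate at or below 250%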;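 note: OY570 slx delta 5 strain wells were the positive control but not used for scaling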
CASP6 VEID inh = blocks human caspase-6 cleavage activity | P55212 | AID 686996 | inhibition, % at 12.5 µM | purified caspase-6, Z-VEID-R110 cleavage fluorescence | 350,000 compounds, 0.53% hits;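 active = mean inhibition across replicates at least about 35%, with every replicate also reaching that limit, limit read from the data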;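 note: 0% = median of neutral control wells and 100% = no fluorescence left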
ALR inh = inhibitors of human sulfhydryl oxidase ALR. inhibition, % (test concentration not listed). P55789. 290,000 compounds, 3.8% hits. AID 485317. purified ALR, DTT oxidation, H2O2 HRP-luminol luminescence;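 active = mean replicate inhibition above about 79%, with every replicate also reaching it, limit read from the data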
NSD2 inh = inhibitors of human histone methyltransferase NSD2 | O96028 | NSD2 peptide methylation, AlphaScreen, 120 min | inhibition, % at 12.5 µM | 310,000 compounds, 0.54% hits | AID 743445; in the data active = inhibition above about 50%
Target sequence (O96028 whole entry, looked up): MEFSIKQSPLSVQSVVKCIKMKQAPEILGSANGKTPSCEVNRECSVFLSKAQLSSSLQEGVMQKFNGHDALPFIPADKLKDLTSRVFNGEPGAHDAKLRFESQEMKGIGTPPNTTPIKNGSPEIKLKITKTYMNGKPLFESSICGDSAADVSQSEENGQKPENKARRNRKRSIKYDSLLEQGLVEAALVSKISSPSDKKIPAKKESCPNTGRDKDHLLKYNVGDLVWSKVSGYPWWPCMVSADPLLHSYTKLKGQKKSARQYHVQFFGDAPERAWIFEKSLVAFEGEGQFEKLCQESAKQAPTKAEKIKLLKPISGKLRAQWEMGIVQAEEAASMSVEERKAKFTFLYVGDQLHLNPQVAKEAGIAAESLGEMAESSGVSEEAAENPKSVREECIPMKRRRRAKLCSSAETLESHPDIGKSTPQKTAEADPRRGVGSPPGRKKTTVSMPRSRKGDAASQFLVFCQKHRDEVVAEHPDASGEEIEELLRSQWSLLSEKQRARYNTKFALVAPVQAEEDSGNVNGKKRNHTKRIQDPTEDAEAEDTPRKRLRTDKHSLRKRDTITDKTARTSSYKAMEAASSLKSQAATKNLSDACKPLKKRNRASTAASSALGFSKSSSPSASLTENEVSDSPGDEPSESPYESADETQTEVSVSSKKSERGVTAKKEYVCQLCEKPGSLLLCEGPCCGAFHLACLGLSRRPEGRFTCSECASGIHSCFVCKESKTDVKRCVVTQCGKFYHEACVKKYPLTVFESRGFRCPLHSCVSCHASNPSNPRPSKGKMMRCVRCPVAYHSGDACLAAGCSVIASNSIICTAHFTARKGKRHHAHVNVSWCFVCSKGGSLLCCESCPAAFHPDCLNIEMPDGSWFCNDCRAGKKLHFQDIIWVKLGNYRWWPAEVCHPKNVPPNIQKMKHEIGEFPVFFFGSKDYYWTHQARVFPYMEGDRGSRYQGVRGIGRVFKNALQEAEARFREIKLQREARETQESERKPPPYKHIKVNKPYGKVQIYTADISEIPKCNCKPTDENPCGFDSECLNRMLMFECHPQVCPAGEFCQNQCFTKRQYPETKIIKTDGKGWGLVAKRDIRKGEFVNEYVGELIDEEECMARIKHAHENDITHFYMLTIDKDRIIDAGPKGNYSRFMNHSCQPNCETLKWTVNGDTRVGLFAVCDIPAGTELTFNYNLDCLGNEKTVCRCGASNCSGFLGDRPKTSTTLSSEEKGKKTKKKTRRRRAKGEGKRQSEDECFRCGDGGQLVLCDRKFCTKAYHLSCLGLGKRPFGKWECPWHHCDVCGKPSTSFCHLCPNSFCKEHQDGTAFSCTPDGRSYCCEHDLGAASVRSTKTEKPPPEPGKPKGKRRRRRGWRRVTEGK
CDK5 inh = blocks human CDK5/p35 kinase activity; inhibition, % at 10 µM; 330,000 compounds, 0.01% hits; AID 488839; Q00535+Q15078; Recombinant CDK5/p35, ADP-Glo luminescence, 60 min;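 active = highest replicate inhibition of at least 50% and at least 75% of replicates reaching 50%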;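 note: plate controls were DMSO neutral control for no effect and GW8510 at 10 µM for full effect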
Numbers without * were called inactive. Sampled rows, rich in hits. Any-hit rate of the full collection: about 3.9%.

How did CCOc1ccc(NC(=O)CCS(=O)(=O)c2ccc(Br)cc2)cc1 do in these assays?
N-glyco inh: 0; SUMO Mot1 rescue: 14; CASP6 VEID inh: 66*; ALR inh: -7; NSD2 inh: 0; CDK5 inh: 1

Results for CN(C)c1ccc(CN(C(=O)c2cc3ccccc3oc2=O)C2CCS(=O)(=O)C2)cc1 (configuration not stated) ?
N-glyco inh: 1; SUMO Mot1 rescue: -9; CASP6 VEID inh: 2; ALR inh: 89*; NSD2 inh: -1; CDK5 inh: 0

How did O=C(COc1ccccc1F)OCC(=O)c1ccc([N+](=O)[O-])cc1 do in these assays?
N-glyco inh: -1; SUMO Mot1 rescue: 14; CASP6 VEID inh: -4; ALR inh: 79*; NSD2 inh: -2; CDK5 inh: 0

What do the screens show for `COc1cccc(CN(C(=O)c2ccccc2Br)C2CCS(=O)(=O)C2)c1` (configuration not stated)?
N-glyco inh: -1; SUMO Mot1 rescue: -19; CASP6 VEID inh: -2; ALR inh: -1; NSD2 inh: -3; CDK5 inh: -3

What do the screens show for `Cc1csc(NC(=O)CSc2nnc(C)c(=O)n2N)n1`?
N-glyco inh: 2; CASP6 VEID inh: -1; ALR inh: 99*; CDK5 inh: -1

Results for COc1cc2cccc(OC)c(=O)c2c(O)c1OC ?
N-glyco inh: 5; SUMO Mot1 rescue: 1; CASP6 VEID inh: -4; NSD2 inh: 0; CDK5 inh: -1

How did CCn1c(CNC(=O)c2cccs2)nnc1SCC(=O)Nc1cc(Cl)ccc1C do in these assays?
N-glyco inh: -1; SUMO Mot1 rescue: 15; ALR inh: -6; NSD2 inh: -1; CDK5 inh: 2

How did COc1ccc([N+](=O)[O-])cc1N(CC(=O)N1CCCC1)S(C)(=O)=O do in these assays?
N-glyco inh: 2; SUMO Mot1 rescue: 355*; CASP6 VEID inh: -3; ALR inh: -6; NSD2 inh: 2; CDK5 inh: 0

What do the screens show for `O=C(Nc1sc2c(c1-c1nc3ccccc3[nH]1)CCCC2)C1CCCC1`?
N-glyco inh: -3; SUMO Mot1 rescue: 41; ALR inh: 8; NSD2 inh: -2; CDK5 inh: 0

Results for Oc1ccc(/C=N/Nc2ccnc3cc(Cl)ccc23)c(O)c1 ?
N-glyco inh: -2; SUMO Mot1 rescue: -21; CASP6 VEID inh: 69*; ALR inh: -2; NSD2 inh: 3; CDK5 inh: -3

Results for CC[C@]12c3[nH]c4cc(CCC(=O)N(C)C)ccc4c3CCN1C(=O)[C@@H](CC(=O)NCCN1CCOCC1)C[C@@H]2C(=O)N1CCN(C(=O)c2ccco2)CC1 ?
N-glyco inh: 2; CASP6 VEID inh: -19; CDK5 inh: 1

What do the screens show for `Cc1ccccc1NC(=S)Nc1ccc2[nH]c(=O)[nH]c2c1`?
N-glyco inh: 4; SUMO Mot1 rescue: -1; CASP6 VEID inh: 0; ALR inh: 88*; NSD2 inh: 2; CDK5 inh: 2

How did COCC(=O)Nc1ccc2c(c1)C(=O)N(C)C[C@H](OC)[C@@H](C)CN(C(=O)c1ccccc1F)[C@@H](C)CO2 do in these assays?
CASP6 VEID inh: -1

How did C/C(N)=C(/C#N)C(=O)CSc1cc(C)c2cc(C)cc(C)c2n1 do in these assays?
N-glyco inh: -1; SUMO Mot1 rescue: 4; CASP6 VEID inh: 3; ALR inh: 96*; NSD2 inh: 1; CDK5 inh: 0

What do the screens show for `C[C@@H]1CCCCO[C@H](CN(C)C(=O)Nc2ccc3c(c2)OCO3)[C@H](C)CN([C@H](C)CO)C(=O)c2cc(N(C)C)ccc2O1`?
CASP6 VEID inh: 0

Results for C[C@@H]1CN([C@@H](C)CO)S(=O)(=O)c2ccc(C#C[C@@H](C)O)cc2O[C@H]1CN(C)C(=O)C1CCCCC1 ?
CASP6 VEID inh: 1

Results for C[C@H](CO)N1C[C@H](C)[C@H](CN(C)Cc2ccc(C(=O)Nc3ccccc3N)cc2)Oc2ccc(NC(=O)CCN3CCOCC3)cc2C1=O ?
CASP6 VEID inh: -10

How did Cc1cc(C(=O)NC2CCCc3c2cnn3-c2ccc(C)c(C)c2)no1 (configuration not stated) do in these assays?
N-glyco inh: -3; SUMO Mot1 rescue: -1; CASP6 VEID inh: 0; ALR inh: 89*; NSD2 inh: 3; CDK5 inh: -1

How did Cc1cc2[nH]c(=O)c(=O)[nH]c2cc1S(=O)(=O)N1CCN(c2ccccc2)CC1 do in these assays?
N-glyco inh: 1; SUMO Mot1 rescue: 18; CASP6 VEID inh: 3; ALR inh: 97*; CDK5 inh: 0

How did CC1(C)CC(=O)C=C(Nc2cccc(F)c2)C1 do in these assays?
N-glyco inh: 1; SUMO Mot1 rescue: -9; CASP6 VEID inh: -5; ALR inh: -31; NSD2 inh: 25; CDK5 inh: 1

Screening results as filed in PubChem.
